Assay outcomes (PubChem BioAssay)
USP28 inh – human USP28 deubiquitinase inhibition; inhibition, % at 25 µM; AID 1645857; 47,000 tested, 3% active; Q96RU2; purified USP28, Ub-rhodamine cleavage fluorescence, 30 min
USP30 block – blocks human USP30 ubiquitin-rhodamine cleavage | purified USP30, Ub-rhodamine cleavage fluorescence | 47,000 tested, 5.3% active | inhibition, % at 25 µM
USP17 block – human USP17-like deubiquitinase inhibition | inhibition, % at 50 µM | AID 1645855 | purified USP17, Ub-rhodamine cleavage fluorescence, 3 h | 47,000 tested, 6.5% active | A8MUK1
Target sequence (A8MUK1 whole entry, looked up): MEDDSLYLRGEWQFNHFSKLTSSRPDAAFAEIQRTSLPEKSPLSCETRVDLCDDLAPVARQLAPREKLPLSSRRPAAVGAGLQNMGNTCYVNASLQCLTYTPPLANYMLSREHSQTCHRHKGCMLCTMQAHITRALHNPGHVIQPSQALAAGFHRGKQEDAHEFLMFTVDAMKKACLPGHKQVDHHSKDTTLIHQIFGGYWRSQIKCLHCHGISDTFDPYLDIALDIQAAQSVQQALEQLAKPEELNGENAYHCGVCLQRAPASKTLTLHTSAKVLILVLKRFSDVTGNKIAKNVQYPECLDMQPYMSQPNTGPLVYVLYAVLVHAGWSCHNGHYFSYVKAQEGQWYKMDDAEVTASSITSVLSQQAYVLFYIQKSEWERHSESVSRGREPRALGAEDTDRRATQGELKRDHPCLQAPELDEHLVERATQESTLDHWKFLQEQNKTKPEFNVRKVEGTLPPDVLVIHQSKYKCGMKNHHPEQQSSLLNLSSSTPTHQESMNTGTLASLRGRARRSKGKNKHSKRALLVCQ
Numbers stand for hits; - = inactive; . = not tested or not shown. Hits are enriched below; roughly 11% of the tested compounds scored in any of these assays. Rule as the data show it: active = inhibition above about 30%; inactive = the rest.

SMILES	USP28 inh	USP30 block	USP17 block
Cc1n[nH]c(C)c1CCc1nc2c3ccccc3nc(SCC(=O)c3ccc(F)cc3)n2n1	-	71.2	53.2
CC(O)C1OC(=O)c2c(O)cc(O)cc21 (configuration not stated)	-	-	-
c1ccc(Cn2ncc3c(SCc4nc5ccccc5[nH]4)ncnc32)cc1	-	47.1	-
Cc1cc(C)cc(NC(=O)c2cccc(-c3noc(C)n3)c2)c1	-	-	-
CO\C=C(C(=O)OC)/C(C)=C\C=C\c1ccc2c(c1)O[C@@]1(CO2)O[C@H](C=C(C)C)OC1(C)C	-	-	-
Cc1cc(C)c(NC(=O)CSc2nc3cn(C)nc3c(=O)n2CC2CC2)c(C)c1	-	69.8	60.8
CN1C(=O)COc2ccccc2CCCC[C@@H]2[C@H]1CCCN2C(=O)c1n[nH]c2c1CCC2	-	30.8	-
Clc1cncc(Oc2nc(-c3cccnc3)nc3ccccc23)c1	-	-	62.6
COc1ccc(CNC(=O)Cn2c(=O)c3c(ncn3C3CCCC3)n(Cc3ccccc3)c2=O)cc1	-	-	43
CN1CCC(C(=O)N2CCC[C@@H]3[C@H]2C/C=C/Cc2ccccc2OCC(=O)N3C)CC1	-	-	-
CC(C)c1cc(C(=O)N2CCOC(CCc3cc(=O)[nH]cn3)C2)on1 (configuration not stated)	-	40	-
N#Cc1cccc(C(=O)N2CCc3cc(-c4ccno4)ccc32)c1	-	-	-
CCCn1c(=O)c2nscc2n(CC(=O)Nc2ccc(F)c(F)c2)c1=O	-	-	-
CC(C)(C)C(=O)Nc1ccccc1SCc1nnc(-c2ccccc2)o1	-	-	-
COc1ccc(-n2c(/C=C/c3cccc4ccccc34)nc3ccccc3c2=O)cc1	-	-	-
COc1ccc(C(=O)N2CC(C(=O)NCCc3ccc(F)cc3)C2)cn1	-	-	-
COc1cc(O)c2c(=O)cc(C)oc2c1CC=C(C)C	-	30.7	37.5
CN(C(=O)c1cccc2cccnc12)c1nc2c(s1)CCc1occc1-2	-	-	69
CC(C)(C)OC(=O)N1CSC[C@@H]1C(=O)N1CCC(C(=O)N2CCC[C@H]2C(=O)O)(c2ccccc2)CC1	-	-	-
O=C(CCCCn1c(=O)[nH]c2ccccc2c1=O)N1CCN(C2CCCCC2)CC1	-	-	-
c1ccc(-c2cc(Nc3c4c(nc5ccccc35)CCCC4)n[nH]2)cc1	-	-	43.5
O=C(O)C1CCN(c2ccc([N+](=O)[O-])cc2)CC1	-	-	-
COc1ccc(NC(=O)Cn2c(=O)n(CCC(=O)N3CCc4ccccc4C3)c(=O)c3ccccc32)cc1Cl	-	-	.
O=C(c1ccc(F)cc1)N1CCC2(CC1)CCN(c1cncnc1)C2=O	-	-	-
COc1ccc(C(=O)Nc2ccc3c(c2)OCCCO3)cn1	32	-	-
SMILES	USP28 inh	USP30 block	USP17 block
CC(C)(C)c1nn(-c2ccc(Cl)cc2)c2[nH]c(=O)c(CNCCc3ccccc3)cc12	-	-	-
COc1ccccc1Nc1c(-c2nc(C)no2)cnc2nc(C)ccc12	-	-	-
COc1cc2c(=O)c(C(=O)c3ccc(F)cc3)cn(CC(=O)Nc3ccc(F)cc3)c2cc1OC	-	-	33
O=C(Nc1ccccc1)N1CCC(CCOc2ccccc2)CC1	-	-	-
COc1ccc(CNC(=O)Cn2c(=O)[nH]c3c(-c4ccccc4F)c[nH]c3c2=O)cc1	-	-	-
Cc1ccc(-n2c(SCc3ccc(C#N)cc3)nnc2-c2ccccn2)cc1	-	38	-
Cc1ccc(C(=O)OC(C)C(=O)Nc2sccc2C(N)=O)cc1F (configuration not stated)	-	-	-
O=C(Nc1ccc(CNC(=O)N2CCCC2C(=O)Nc2ccccc2)cc1)C1CC1 (configuration not stated)	-	-	-
Cc1ccccc1CN1C(=O)CCSc2ccc(Cl)cc21	-	-	.
COc1cccc(Cn2nc3n(CC(C)C)c(=O)c4ccc(C(=O)NCC(C)C)cc4n3c2=O)c1	-	64.9	39.3
O=C(CC(C(=O)c1ccccc1)c1cccs1)c1ccc(Cl)cc1 (configuration not stated)	-	-	-
COc1ccccc1Nc1ncc(C(=O)Nc2ccc3c(c2)OCO3)c2ccccc12	-	-	-
Cc1ccc(-n2ncc3c(O)c(C(=O)Nc4ccccc4F)c(=O)[nH]c32)cc1	-	-	-
COCCn1c(=S)[nH]c2cc(C(=O)NCCSCc3ccccc3)ccc2c1=O	-	71	-
Cn1ncc2c(C(=O)Nc3ccccn3)cc(C3CC3)nc21	.	.	-
Cc1ccccc1CNC(=O)c1c(O)c2cnn(Cc3ccccc3)c2[nH]c1=O	-	-	-
COc1ccc(CC(=O)Nc2cc(=O)[nH]c3nc(-c4ccccc4C)nn23)cc1	-	-	-
CCn1cc2nc(SCC(=O)NC3CCCC3)n(Cc3ccccc3)c(=O)c2n1	-	-	-
COc1cccc(C(=O)NCc2[nH]nc3ccccc23)c1	-	-	57
O=C(NCc1ccccc1Cl)c1ccc(-c2ccc(N3CCCC3)nn2)cc1	-	-	42.3
CC1CCC(NC(=O)C2CCCN2S(=O)(=O)c2ccc3nc(-c4ccccc4)[nH]c3c2)CC1 (configuration not stated)	-	-	34.1
COc1ccccc1C(=O)NCCS(=O)(=O)N1CCN(c2ncccn2)CC1	-	-	-
O=C(Cn1cnc(S(=O)(=O)N2CCCCC2)c1)N1CCCc2ccccc21	-	-	-
COc1ccc(C(=O)Nc2ccc(C)c(N3CCCC3=O)c2)cc1	-	-	-
COc1ccc(N=c2oc3ccccc3cc2C(=O)Nc2ccncc2)cc1OC	-	-	-
SMILES	USP28 inh	USP30 block	USP17 block
CCOC(=O)C1(Cc2cc(-c3ccccc3C)no2)CCCN(Cc2cncn2C)C1 (configuration not stated)	-	-	-
Cc1ccc(NC(=O)N2CCCn3nnc(COCC4CC4)c3C2)cc1	-	-	-
O=C(NCCc1ccccc1)C1CCCN(S(=O)(=O)N2CCC3(CC2)OCCO3)C1 (configuration not stated)	-	-	-
Cc1nc2c(c(-c3ccc(O)cc3)n1)CCNCC2	-	-	-
Cc1ccc(S(=O)(=O)c2cnc3ccccc3c2N2CCC(C(N)=O)CC2)cc1C	-	-	-
O=C(CN1C=NC2=NS(=O)(=O)c3ccccc3N21)Nc1cc(F)ccc1F	-	-	76
Cn1c2ccccc2c(=O)c2c(=O)n(-c3ccccc3)c(-c3ccc(Cl)cc3)nc21	-	-	-
COc1cc2nc(SCC(=O)c3ccc(F)cc3)n3nc(C)nc3c2cc1OC	-	-	-
COC(=O)c1cc(C#N)c(NCc2ccccc2)nc1C	-	-	59
c1ccc(-c2nc(-c3nnn(-c4ccccc4)c3-c3ccncc3)no2)cc1	-	-	51
NC(=O)C1(N2CCCCC2)CCN(C(=O)c2[nH]nc3c2CCc2ccccc2-3)CC1	-	-	59.1
O=C(C1CCCC1)N1CCC(c2nc3c(nnn3Cc3ccc(F)cc3)c(=O)[nH]2)CC1	-	-	-
Cn1cc(CN2C[C@@H](NC(=O)c3cscn3)[C@H]3OCCC[C@H]32)cn1	-	-	-
c1ccc(CSc2ncnc3c2nnn3Cc2ccccc2)cc1	-	-	-
CCc1ccccc1NC(=O)N1CCC2(CC1)Nc1ccccc1-n1cccc12	-	-	45
COCCN1CCS(=O)(=O)c2c(Cl)c(F)nc(Oc3ccccc3F)c21	-	-	49
Cc1cccc(C(=O)Nc2ccc(Sc3ccccc3Cl)cc2)c1	-	-	-
